# Several values for one entry are separate records, joined by “and”; a condition that tells them apart may be missing. Equal entries are not always repeated. Some structures have more than one record in an assay (separate samples or runs), and their calls can disagree. Activity calls are given as the source filed them. How the source made its calls: active means hit-call score of the fitted dose curve at least 0.9, where 1 is the maximum; inactive means score below 0.9.
# Tests used:
# [1] = read-out: Thrombomodulin, THBD (gene 7056); test: BSK_CASM3C_Thrombomodulin: BioMAP Diversity Plus: CASM3C Assay for Thrombomodulin Biomarker Activity (AID 2283051); conditions: primary human coronary artery smooth muscle cells; actives raise or lower the signal;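 further: thrombomodulin protein level measured by ELISA 24 h after dosing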
# [2] = read-out: Tissue Factor, F3 (gene 2152); test: BSK_CASM3C_TissueFactor: BioMAP Diversity Plus: CASM3C Assay for Tissue Factor Biomarker Activity (AID 2283052); conditions: primary human coronary artery smooth muscle cells; actives raise or lower the signal;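 further: cell surface tissue factor protein level read by ELISA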
# [3] = read-out: Interferon-gamma inducible Protein 10 (IP10), CXCL10 (gene 3627); test: BSK_hDFCGF_IP10: BioMAP Diversity Plus: hDFCGF Assay for Interferon-gamma inducible Protein 10 (IP10) Biomarker Activity (AID 2283053); conditions: primary human foreskin fibroblasts; actives raise or lower the signal
# How it was run: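 Primary foreskin fibroblasts, human; 24 h compound exposure; IP-10 by ELISA; bidirectional fit vs DMSO.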
# [4] = read-out: Urokinase-type plasminogen activator receptor (uPAR), PLAUR (gene 5329); test: BSK_CASM3C_uPAR: BioMAP Diversity Plus: CASM3C Assay for Urokinase-type plasminogen activator receptor (uPAR) Biomarker Activity (AID 2283054); conditions: primary human coronary artery smooth muscle cells; actives raise or lower the signal;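 further: cell-surface uPAR protein level quantified by ELISA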
# [5] = read-out: Vascular cell adhesion molecule 1 (VCAM1), VCAM1 (gene 7412); test: BSK_CASM3C_VCAM1: BioMAP Diversity Plus: CASM3C Assay for Vascular cell adhesion molecule 1 (VCAM1) Biomarker Activity (AID 2283055); conditions: primary human coronary artery smooth muscle cells; actives raise or lower the signal;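 further: VCAM-1 protein level quantified by ELISA on the cells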
# [6] = read-out: Collagen III, COL3A1 (gene 1281); test: BSK_hDFCGF_CollagenIII: BioMAP Diversity Plus: hDFCGF Assay for Collagen III Biomarker Activity (AID 2283056); conditions: primary human foreskin fibroblasts; actives raise or lower the signal
# How it was run: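 Human foreskin primary fibroblasts were exposed to test chemicals for 24 h, after which collagen III was quantified by ELISA. Activity was fitted bidirectionally against DMSO as negative control and baseline.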
# [7] = read-out: Epidermal growth factor receptor (EGFR), EGFR (gene 1956); test: BSK_hDFCGF_EGFR: BioMAP Diversity Plus: hDFCGF Assay for Epidermal growth factor receptor (EGFR) Biomarker Activity (AID 2283057); conditions: primary human foreskin fibroblasts; actives raise or lower the signal
# How it was run: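 hDFCGF system, primary human foreskin fibroblasts; compound 24 h; EGFR measured by ELISA; DMSO = negative control/baseline; bidirectional fitting.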
# [8] = read-out: Interleukin-8 (IL8), CXCL8 (gene 3576); test: BSK_hDFCGF_IL8: BioMAP Diversity Plus: hDFCGF Assay for Interleukin-8 (IL8) Biomarker Activity (AID 2283058); conditions: primary human foreskin fibroblasts; actives raise or lower the signal
# How it was run: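 hDFCGF human dermal fibroblasts; 24 h chemical exposure; IL-8 by ELISA; bidirectional curve fit vs DMSO baseline; gain or loss of signal scored.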
# [9] = BSK_hDFCGF_Proliferation: Cell Proliferation Assessment in the BioMAP Diversity Plus: hDFCGF Assay (AID 2283059); conditions: primary human foreskin fibroblasts;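 further: curves fitted for both rise and fall of signal versus DMSO baseline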
# How it was run: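 This proliferation readout used SRB total-protein staining of human foreskin fibroblasts […], normalized to DMSO with bidirectional curve fitting.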
# [10] = read-out: Macrophage colony-stimulating factor (MCSF), CSF1 (gene 1435); test: BSK_hDFCGF_MCSF: BioMAP Diversity Plus: hDFCGF Assay for Macrophage colony-stimulating factor (MCSF) Biomarker Activity (AID 2283060); conditions: primary human foreskin fibroblasts; actives raise or lower the signal
# How it was run: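 Human foreskin primary fibroblasts were treated with test chemical for 24 h, and M-CSF was then measured by ELISA. Data were fitted bidirectionally against DMSO as the negative control and activity baseline.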
# [11] = BSK_hDFCGF_SRB: Viability Assessment in the BioMAP Diversity Plus: hDFCGF Assay (AID 2283061); conditions: primary human foreskin fibroblasts;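 further: cells exposed to compound for 24 h before the read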
# How it was run: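 Human foreskin primary fibroblasts were treated with compound and assessed 24 h after dosing. Total protein was measured by sulforhodamine B staining (0.1% SRB after 10% TCA fixation, 560 nm read) as a cytotoxicity marker, with bidirectional fitting against DMSO baseline.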
# [12] = read-out: TIMP metallopeptidase inhibitor 1 (TIMP1), TIMP1 (gene 7076); test: BSK_hDFCGF_TIMP1: BioMAP Diversity Plus: hDFCGF Assay for TIMP metallopeptidase inhibitor 1 (TIMP1) Biomarker Activity (AID 2283062); conditions: primary human foreskin fibroblasts; actives raise or lower the signal
# How it was run: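 Primary human foreskin fibroblasts in the hDFCGF system were dosed with compound for 24 h, then TIMP-1 was measured by ELISA. Activity was fitted bidirectionally relative to DMSO control; parallel SRB staining assessed cytotoxicity.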
# [13] = read-out: Monokine induced gamma interferon (MIG), CXCL9 (gene 4283); test: BSK_hDFCGF_MIG: BioMAP Diversity Plus: hDFCGF Assay for Monokine induced gamma interferon (MIG) Biomarker Activity (AID 2283063); conditions: primary human foreskin fibroblasts; actives raise or lower the signal
# How it was run: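 ELISA read-out of MIG from primary human dermal fibroblasts 24 h post-dosing. Gain or loss of signal fitted bidirectionally, DMSO as baseline.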
# [14] = read-out: Matrix Metallopeptidase 1 (MMP1), MMP1 (gene 4312); test: BSK_hDFCGF_MMP1: BioMAP Diversity Plus: hDFCGF Assay for Matrix Metallopeptidase 1 (MMP1) Biomarker Activity (AID 2283064); conditions: primary human foreskin fibroblasts; actives raise or lower the signal
# How it was run: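 Primary human foreskin fibroblasts exposed to chemicals for 24 h; MMP1 measured by ELISA. Cytotoxicity tracked by SRB staining in parallel cultures; bidirectional fit relative to DMSO.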
# [15] = read-out: Plasminogen activator inhibitor-1 (PAI1), SERPINE1 (gene 5054); test: BSK_hDFCGF_PAI1: BioMAP Diversity Plus: hDFCGF Assay for Plasminogen activator inhibitor-1 (PAI1) Biomarker Activity (AID 2283066); conditions: primary human foreskin fibroblasts; actives raise or lower the signal
# How it was run: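 Primary dermal fibroblasts (human foreskin), hDFCGF system; compound 24 h; PAI-1 by ELISA; bidirectional fit vs DMSO control.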
# [16] = read-out: Intercellular Adhesion Molecule 1 (ICAM1), ICAM1 (gene 3383); test: BSK_KF3CT_ICAM1: BioMAP Diversity Plus: KF3CT Assay for Intercellular Adhesion Molecule 1 (ICAM1) Biomarker Activity (AID 2283067); conditions: primary human keratinocytes with fibroblasts; actives raise or lower the signal
# How it was run: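 Human keratinocyte plus foreskin fibroblast primary co-culture was exposed to chemical for 24 h. ICAM-1 was then quantified by ELISA, and the data were fit bidirectionally against DMSO as the negative control and baseline.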
# [17] = read-out: Interferon-gamma inducible Protein 10 (IP10), CXCL10 (gene 3627); test: BSK_KF3CT_IP10: BioMAP Diversity Plus: KF3CT Assay for Interferon-gamma inducible Protein 10 (IP10) Biomarker Activity (AID 2283068); conditions: primary human keratinocytes with fibroblasts; actives raise or lower the signal
# How it was run: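 Signal is secreted/surface IP-10 by ELISA in a human primary skin co-culture of keratinocytes and foreskin fibroblasts, taken 24 h post-dosing; DMSO served as negative control.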
# [18] = BSK_KF3CT_SRB: Viability Assessment in the BioMAP Diversity Plus: KF3CT Assay (AID 2283069); conditions: primary human keratinocytes with fibroblasts;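 further: fitted for both signal gain and loss against DMSO baseline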
# How it was run: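 Human keratinocyte and foreskin fibroblast co-culture exposed to chemical for 24 h. Total protein measured in parallel cultures by 0.1% sulforhodamine B staining after 10% TCA fixation, read at 560 nm; bidirectional fit relative to DMSO.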
# [19] = read-out: Interleukin-1 alpha (IL1a), IL1A (gene 3552); test: BSK_KF3CT_IL1a: BioMAP Diversity Plus: KF3CT Assay for Interleukin-1 alpha (IL1a) Biomarker Activity (AID 2283070); conditions: primary human keratinocytes with fibroblasts; actives raise or lower the signal
# How it was run: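 Primary human keratinocyte plus foreskin fibroblast co-culture, dosed and measured at 24 h in 96-well plates. IL-1a level quantified by ELISA; bidirectional fit relative to DMSO.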
# [20] = read-out: Vascular cell adhesion molecule 1 (VCAM1), VCAM1 (gene 7412); test: BSK_hDFCGF_VCAM1: BioMAP Diversity Plus: hDFCGF Assay for Vascular cell adhesion molecule 1 (VCAM1) Biomarker Activity (AID 2283065); conditions: primary human foreskin fibroblasts; actives raise or lower the signal
# How it was run: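 Primary human foreskin fibroblasts (hDFCGF system) were dosed with chemical and VCAM-1 was measured by ELISA 24 h later. Bidirectional curve fitting used DMSO as negative control and activity baseline.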
smiles,measurement,setting,value
O=C(O)C(F)(F)OC(F)(F)C(F)(F)OC(F)(F)C(F)(F)C(F)(F)C(F)(F)F,outcome,[1],inactive
same,outcome,[2],inactive
same,AC50,[3],15.6 µM (active) and 18.7 µM (active)
same,outcome,[4],inactive
same,outcome,[5],inactive
same,AC50,[6],22.3 µM (active) and 29.2 µM (active)
same,outcome,[7],inactive
same,outcome,[8],inactive
same,outcome,[9],inactive
same,AC50,[10],6.97 µM (active) and 30 µM (active)
same,AC50,[11],10.4 µM (active)
same,outcome,[11],inactive
same,outcome,[12],inactive
same,AC50,[13],12 µM (active) and 48.6 µM (active)
same,outcome,[14],inactive
same,outcome,[15],inactive
same,outcome,[16],inactive
same,AC50,[17],32.2 µM (active) and 30 µM (active)
same,outcome,[18],inactive
same,outcome,[19],inactive
CC(=O)CCC=C(C)CCC=C(C)C,outcome,[1],inactive
same,outcome,[2],inactive
same,outcome,[3],inactive
same,outcome,[4],inactive
same,AC50,[5],25.4 µM (active)
same,outcome,[6],inactive
same,outcome,[7],inactive
same,outcome,[8],inactive
same,AC50,[9],31.3 µM (active)
same,outcome,[10],inactive
same,outcome,[11],inactive
same,outcome,[12],inactive
same,outcome,[13],inactive
same,outcome,[14],inactive
same,outcome,[20],inactive
same,outcome,[15],inactive
same,outcome,[16],inactive
same,outcome,[17],inactive
same,outcome,[18],inactive
same,outcome,[19],inactive
C=C(C)C(N)=O,outcome,[1],inactive
same,outcome,[2],inactive
same,outcome,[3],inactive
same,outcome,[4],inactive
same,outcome,[5],inactive
same,outcome,[6],inactive
same,outcome,[7],inactive
same,outcome,[8],inactive
same,outcome,[9],inactive
same,outcome,[10],inactive
same,outcome,[11],inactive
same,outcome,[12],inactive
same,outcome,[13],inactive
same,outcome,[14],inactive
same,outcome,[15],inactive
same,outcome,[16],inactive
same,outcome,[17],inactive
same,outcome,[18],inactive
same,outcome,[19],inactive
CC(C)(CO)CO,outcome,[1],inactive
same,outcome,[2],inactive
same,outcome,[3],inactive
same,outcome,[4],inactive
same,outcome,[5],inactive
same,outcome,[6],inactive
same,outcome,[7],inactive
same,outcome,[8],inactive
same,outcome,[9],inactive
same,outcome,[10],inactive
same,AC50,[11],4.62 µM (active)
same,outcome,[11],inactive
same,outcome,[12],inactive
same,outcome,[13],inactive
same,outcome,[14],inactive
same,outcome,[15],inactive
same,outcome,[16],inactive
same,outcome,[17],inactive
same,outcome,[18],inactive
same,outcome,[19],inactive
CC1(C)[C@H](C=C(Cl)Cl)[C@H]1C(=O)OCc1cccc(Oc2ccccc2)c1,outcome,[1],inactive
same,outcome,[2],inactive
same,outcome,[3],inactive
same,outcome,[4],inactive
same,outcome,[5],inactive
same,outcome,[6],inactive
same,outcome,[7],inactive
same,outcome,[8],inactive
same,outcome,[9],inactive
same,outcome,[10],inactive
same,outcome,[11],inactive
same,outcome,[12],inactive
same,outcome,[13],inactive
same,outcome,[14],inactive
same,outcome,[15],inactive
same,outcome,[16],inactive
same,outcome,[17],inactive
same,outcome,[18],inactive
same,outcome,[19],inactive
